Results: PubChem BioAssay

Biological target: Streptavidin (Streptomyces avidinii) (UniProt P22629)
Assay: streptavidin binders on small-molecule microarray, primary screen, artefact control for SMM compound annotation, biophysical, 635/667 nm fluorescence (AID 1147);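 note: signal reflects streptavidin binding to arrayed compounds as a control protein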
Conditions: streptavidin binding, higher = more signal

Streptavidin (Streptomyces avidinii), sequence (P22629 whole entry, looked up): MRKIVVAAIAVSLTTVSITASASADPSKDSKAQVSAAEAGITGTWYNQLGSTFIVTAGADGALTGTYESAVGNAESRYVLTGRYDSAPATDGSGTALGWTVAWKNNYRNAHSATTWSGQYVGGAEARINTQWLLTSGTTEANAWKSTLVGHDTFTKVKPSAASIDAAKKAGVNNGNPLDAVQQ

SMILES | composite z-score
Cc1c(NC(=O)/C(C#N)=C/c2ccc(Cl)cc2)c(=O)n(-c2ccccc2)n1C | 1.33
CCCC=C(CCC)[C@@H](NS(=O)(=O)c1ccc(Cl)cc1)c1ccccc1 | 0.489
CN(C)CCCNC(=O)[C@@]1(Cc2ccccc2I)c2ccccc2C(=O)N(Cc2ccccc2)[C@H]1c1ccc(CO)cc1 | -0.203
CCOC(=O)C[C@H]1[C@H](OC(=O)c2ccc(-c3ccccc3)cc2)[C@@H](NC(=O)c2ccc3ccccc3c2)c2cc(OCCCO)ccc2N1C(=O)c1ccccc1 | 0.114
C=C(CCCC)C(=O)CC[C@H](OC(=O)c1cccnc1)c1ccc(CO)o1 | 0.14
COc1ccc(C#Cc2ccc3c(c2)[C@]2(C(=O)N3)[C@H](c3ccc(OCCO)cc3)N3[C@H](c4ccccc4)[C@H](c4ccccc4)OC(=O)[C@H]3[C@@H]2C(=O)O)cc1 | -0.105
COC(=O)[C@@]1(Cc2ccc(F)cc2)[C@H]2c3cc(C(=O)N(C)C)n(CCN4CCOCC4)c3C[C@H]2CN1C(=O)c1ccccc1 | 1.36
CCCC[C@@H]1C[C@H]1[C@@H](NC(=O)c1ccc(C(F)(F)F)cc1)c1ccc(C(=O)OC)cc1 | 1.59
COC(=O)[C@@]1(Cc2ccccc2)[C@@H]2[C@@H](CC(=O)[C@H]2CC(=O)C(=O)N(C)C)CN1C(=O)c1ccccc1 | 0.315
COC(=O)[C@@]1(Cc2ccc(OC)cc2)[C@H]2c3cc(C(=O)N4CCCC4)n(CCc4ccc(OC)c(Br)c4)c3C[C@H]2CN1C(=O)c1ccccc1 | 0.0687
O=C1NC(=O)C2C1C=CC(C(O)c1cccc(O)c1)N2Nc1ccc(Cl)cc1Cl (configuration not stated) | 0.423
C=C(COC)C(=O)CC[C@@H](OC(C)=O)c1ccc(OCCO)cc1 | -0.0368

System: not listed separately
Assay: small-molecule binders of probe aInhba, primary screen, biochemical, small-molecule microarray, 635/667 nm fluorescence (AID 1148);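 note: score merges 667nm spot fluorescence with signal-to-noise for antibody binding to printed compounds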
Conditions: higher = more signal

SMILES | composite z-score
CCCCN1CC=CC23O[C@@H]4C=CCOC(=O)[C@@H]4[C@H]2C(=O)N(CCO)[C@@H]3C1=O (some centres not stated) | 0.059
C=CC[C@@]12N=C(c3ccc(OCCCO)cc3)O[C@@H]1c1ccccc1N(Cc1ccccc1)C2=O | 0.605
COCCOC(=O)N1C(=O)[C@@]2(c3cc(C#CCC(C(=O)OC)C(=O)OC)ccc31)[C@H](C(N)=O)[C@H]1C(=O)O[C@H](c3ccccc3)[C@H](c3ccccc3)N1[C@@H]2c1ccc(OCCO)cc1 | 0.105
CCOC(=O)C1=C(C(=O)OCC)N(S(=O)(=O)CC[Si](C)(C)C)[C@H](c2ccccc2)CC1 | 0.131
COC(=O)C1=CC(CCCO)=CC(c2ccc(CN3CCCC3)cc2)N(Cc2sc3ccccc3c2Cl)C=C1C(=O)OC (configuration not stated) | 0.662
C=CCNC(=O)[C@@H]1[C@H]2C(=O)O[C@H](c3ccccc3)[C@H](c3ccccc3)N2[C@H](c2ccc(O)cc2)[C@@]12C(=O)Nc1ccc(C#CC3(O)CCCCCC3)cc12 | -0.128
NC(=O)NCC#Cc1ccc2c(c1)[C@]1(C(=O)N2)[C@H](C(=O)Nc2nc3ccccc3s2)[C@H]2C(=O)O[C@H](c3ccccc3)[C@H](c3ccccc3)N2[C@@H]1c1ccc(OCCO)cc1 | 0.264
COCCOC(=O)N1C(=O)[C@@]2(c3cc(C#CC4(O)CCCCCC4)ccc31)[C@H](c1ccccc1OCCO)N1[C@H](c3ccccc3)[C@H](c3ccccc3)OC(=O)[C@H]1[C@@H]2C(=O)N1CCCCCCC1 | 1.2
COCCOC(=O)N1C(=O)[C@@]2(c3cc(C#CCCO)ccc31)[C@H](C(=O)N1CCc3cc(OC)c(OC)cc3C1)[C@H]1C(=O)O[C@H](c3ccccc3)[C@H](c3ccccc3)N1[C@@H]2c1ccccc1OCCO | 0.425
[N-]=[N+]=NCc1ccccc1[C@H]1OC(c2ccc(OCCCO)cc2)=N[C@@]1(Cc1ccccc1)C(=O)N1CCOCC1 | 0.355
C=CCOC(=O)[C@H]1[C@@H]2C(=O)O[C@@H](c3ccccc3)[C@@H](c3ccccc3)N2[C@@H](c2ccc(OCCOC(=O)[C@@H]3C[C@@H]4C(=O)N[C@@H](CC(C)C)C(=O)N4[C@@H]3c3ccc(O)cc3)cc2)[C@]12C(=O)Nc1ccc(I)cc12 | -0.0791
COCCOC(=O)N1C(=O)[C@@]2(c3cc(C#CCC(C(=O)OC)C(=O)OC)ccc31)[C@H](C(=O)N1CCc3cc(OC)c(OC)cc3C1)[C@H]1C(=O)O[C@H](c3ccccc3)[C@H](c3ccccc3)N1[C@@H]2c1ccc(O)cc1 | 0.134
O=C1c2ccccc2[C@@]2(Cc3ccccc3N(Cc3ccccc3)C2=O)[C@H](c2ccc(CO)cc2)N1Cc1ccccc1 | -0.176
CN(C)CCCC[C@@H]1NC(=O)[C@@H]2C[C@H](C(=O)NCCCCCCNC(=O)CS)[C@H](c3cccc(OCCO)c3)N2C1=O | -0.0471
CCCC[C@H]1OB(O)C[C@H]2C1=C(COC)C[C@H]1C(=O)C=CC(=O)[C@H]12 | -0.0552
C=C(/C(=C/C[C@@H](OC(C)=O)c1ccccc1OCCO)c1cc(C(=O)OC)ccc1OC)C(C)C | -0.024
C=C(CCCC)/C(=C/C[C@H](OC(C)=O)c1cccc(OCCO)c1)c1cc(C(=O)OC)ccc1OC | -0.0059
CN(C)CCCC[C@@H]1NC(=O)[C@@H]2C[C@H](C(=O)NCc3ccc(F)cc3)[C@H](c3ccc(O)cc3)N2C1=O | 0.305

SMILES | composite z-score
C=CCNC(=O)[C@@H]1[C@H]2C(=O)O[C@H](c3ccccc3)[C@H](c3ccccc3)N2[C@H](c2ccccc2OCCO)[C@@]12C(=O)N(C(=O)OCCOC)c1ccc(C#CCCO)cc12 | 0.0649
C=CCC(OC(C)=O)[C@@H]1[C@@H](N(Cc2cc3ccccc3o2)C(=O)c2ccc(-c3ccccc3)cc2)c2cc(OCCCO)ccc2N1C(=O)c1ccc2ccccc2n1 (some centres not stated) | 0.0228
COc1ccc(C#Cc2ccc3c(c2)[C@]2(C(=O)N3)[C@H](C(=O)Nc3nc4ccccc4s3)[C@H]3C(=O)O[C@H](c4ccccc4)[C@H](c4ccccc4)N3[C@@H]2c2ccc(OCCO)cc2)cc1 | 0.153
C=CCC(OC(C)=O)[C@@H]1[C@@H](N(Cc2cc3ccccc3o2)C(=O)Cc2ccc(OC)cc2)c2cc(OCCCO)ccc2N1C(=O)Cc1ccc(OC)cc1 (some centres not stated) | 0.168
COCCOC(=O)N1C(=O)[C@@]2(c3cc(C#CC4(O)CCCCCC4)ccc31)[C@H](C(=O)NC[C@H](O)c1ccccc1)[C@H]1C(=O)O[C@H](c3ccccc3)[C@H](c3ccccc3)N1[C@@H]2c1ccc(O)cc1 | 0.12
Cc1c(NC(=O)/C(C#N)=C/c2ccc(Cl)cc2)c(=O)n(-c2ccccc2)n1C | -0.0259
CCCC=C(CCC)[C@@H](NS(=O)(=O)c1ccc(Cl)cc1)c1ccccc1 | 0.0807
CN(C)CCCNC(=O)[C@@]1(Cc2ccccc2I)c2ccccc2C(=O)N(Cc2ccccc2)[C@H]1c1ccc(CO)cc1 | -0.471
CCOC(=O)C[C@H]1[C@H](OC(=O)c2ccc(-c3ccccc3)cc2)[C@@H](NC(=O)c2ccc3ccccc3c2)c2cc(OCCCO)ccc2N1C(=O)c1ccccc1 | 0.0497
C=C(CCCC)C(=O)CC[C@H](OC(=O)c1cccnc1)c1ccc(CO)o1 | 0.212
COc1ccc(C#Cc2ccc3c(c2)[C@]2(C(=O)N3)[C@H](c3ccc(OCCO)cc3)N3[C@H](c4ccccc4)[C@H](c4ccccc4)OC(=O)[C@H]3[C@@H]2C(=O)O)cc1 | 0.927
COC(=O)[C@@]1(Cc2ccc(F)cc2)[C@H]2c3cc(C(=O)N(C)C)n(CCN4CCOCC4)c3C[C@H]2CN1C(=O)c1ccccc1 | 0.17
CCCC[C@@H]1C[C@H]1[C@@H](NC(=O)c1ccc(C(F)(F)F)cc1)c1ccc(C(=O)OC)cc1 | -0.0092
COC(=O)[C@@]1(Cc2ccccc2)[C@@H]2[C@@H](CC(=O)[C@H]2CC(=O)C(=O)N(C)C)CN1C(=O)c1ccccc1 | -0.0963
COC(=O)[C@@]1(Cc2ccc(OC)cc2)[C@H]2c3cc(C(=O)N4CCCC4)n(CCc4ccc(OC)c(Br)c4)c3C[C@H]2CN1C(=O)c1ccccc1 | 0.195
O=C1NC(=O)C2C1C=CC(C(O)c1cccc(O)c1)N2Nc1ccc(Cl)cc1Cl (configuration not stated) | -0.13
C=C(COC)C(=O)CC[C@@H](OC(C)=O)c1ccc(OCCO)cc1 | -0.0523
